Measurements taken from the supplement of paper PMC4894684.
Counter-ions that a name gives are not always drawn. ± gives the standard deviation of the averaged measurements.

System: Toxoplasma gondii RH (in HFF)
Assay: parasite growth relative to the screen mean (all compounds = 100%); higher = less inhibition of parasite growth
Conditions: 5 µM; 72 h; oxygen 21 %
In short: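 Parasite growth was reported relative to the screen mean. In that scale, the mean of all compounds equals 100%, and values are averaged over two screens. Compounds from 10 mM DMSO stocks were pin-transferred to 5 µM final onto confluent human foreskin fibroblasts in 96-well plates, infected within 2 h with RH β-Gal–GFP Toxoplasma (MOI 1:5) and grown 72 h at 21% O2, with parasite number read by a CPRG β-Gal assay against in-plate standard curves. Uninfected host-cell viability was checked with CellTiter-Blue.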

| SMILES | parasite growth |
| --- | --- |
| CC[C@H](C)C(=O)O[C@H]1C[C@@H](C)C=C2C=C[C@H](C)[C@H](CC[C@@H]3C[C@@H](O)CC(=O)O3)[C@H]21 [Lovastatin] | 128 ± 17% |
| CCS(=O)(=O)N1CCC[C@@H]2CN3CCc4cc(OC)ccc4[C@@H]3C[C@@H]21 | 125 ± 31% |
| O=[N+]([O-])c1cc2nc(O)c(O)nc2cc1[N+](=O)[O-] | 91.7 ± 27% |
| COC(=O)C[C@](O)(CCCC(C)(C)O)C(=O)O[C@@H]1C(OC)=C[C@]23CCCN2CCc2cc4c(cc2[C@H]13)OCO4 [Homoharringtonine] | < 0% |
| Oc1ccc(Nc2nc(-c3ccc(Cl)cc3)cs2)cc1 | 26.9 ± 8% |
| Nc1ncnc2n[nH]c(Nc3ccc(F)cc3)c12 | 94.4 ± 26% |
| N=C(N)c1ccc(N2CCN(C3CCN(CC(=O)O)CC3)CC2)cc1 | 128 ± 33% |
| CCS(=O)(=O)N(C)[C@H]1c2cc(C#N)ccc2OC(C)(C)[C@@H]1O [(-)-[3R,4S]-Chromanol 293B] | 121 ± 9.2% |
| Nc1nc(NCCc2ccc(O)cc2)nc2nc(-c3ccco3)nn12 | 11.2 ± 10% |
| Fc1ccc([C@@H]2CCNC[C@H]2COc2ccc3c(c2)OCO3)cc1 [Paroxetine maleate] | 39.5 ± 4% |
| NS(=O)(=O)c1cccc2c1c([N+](=O)[O-])cc1nc(O)c(O)nc12 [NBQX disodium salt] | 112 ± 14% |
| O=S(=O)(c1ccccc1)N(CC(F)(F)F)c1ccc(C(O)(C(F)(F)F)C(F)(F)F)cc1 | 132 ± 5.8% |
| CSc1ccc2c(c1)C(N1CCN(C)CC1)Cc1ccccc1S2 (centres undefined) [Methiothepin maleate] | < 0% |
| Cn1cnc2c(NCc3ccccc3)nc(NCCO)nc21 [Olomoucine] | 127 ± 7.9% |
